Measurements reported in PubChem BioAssay.
A number with no mark means an inactive call. Entries that show only a call come without a potency. For some assays here: Potency and affinity values are given separately. Active and inactive are the calls of the source. Unless noted, the rule behind the calls is not given here.

Assays:
[1] = antimalarial activity against Dd2 strain (AID 2302;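 active = growth inhibition above 50% at the single 2 µM test dose, taken to imply half-maximal potency below 2 µM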); details: P. falciparum Dd2 in RBCs, LDH growth readout, 72 h; at 2 µM; hits give high values
[2] = human hepatoma cell viability loss – ATP luminescence, cytotoxicity control for P. falciparum antimalarial project, primary screen (AID 2303;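 active = inhibition above 50%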); details: HepG2 viability, 24-48 h, at 10 µM, hits give high values
[3] = biological target: L-lactate dehydrogenase (Plasmodium falciparum (isolate CDC / Honduras)) (UniProt Q27743); test: PfLDH activity inhibition – cell lysate, 3D7 strain, counter-screen for P. falciparum growth inhibition project (AID 2304); details: P. falciparum 3D7 crude extract, LDH APAD/NBT absorbance; at 2 µM; hits give high values
[4] = inhibition of 3D7 malaria parasite growth – strain 3D7 (AID 2306); details: P. falciparum 3D7 erythrocytic growth, LDH absorbance, 72 h; at 2 µM; hits give high values
[5] = biological target: Calcium-dependent protein kinase 1 (Plasmodium falciparum (isolate 3D7)) (UniProt P62344); test: PfCDPK1 kinase inhibitors, biochemical, TCAMS library (AID 1159585; cut-off not given, nearly all actives have IC50 up to about 0.98 µM;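 note: inhibitors leave more ATP so luminescence rises with inhibition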); details: recombinant PfCDPK1, Kinase-Glo ATP depletion luminescence
[6] = biological target: Plasmodium falciparum protein kinase 6 (PK6, PF3D7_1337100) (UniProt Q8IDW1); test: PfPK6 kinase inhibitors, biochemical, TCAMS library (AID 1159586); details: recombinant PfPK6, Kinase-Glo ATP depletion luminescence
[7] = biological target: Protein kinase 7 (PK7), Plasmodium falciparum 3D7 (PF3D7_0213400) (UniProt Q7YTF7); test: inhibition of Plasmodium PK7 catalytic activity – biochemical, TCAMS antimalarial set, Kinase-Glo luminescence (AID 1159587); details: recombinant PfPK7, Kinase-Glo ATP depletion luminescence
[8] = biological target: Calcium-dependent protein kinase 4 (Plasmodium falciparum (isolate 3D7)) (UniProt Q8IBS5); test: PfCDPK4 kinase inhibitors, biochemical, TCAMS library (AID 1159588; cut-off not given, nearly all actives have IC50 up to about 0.91 µM); details: recombinant PfCDPK4, Kinase-Glo ATP depletion luminescence
Calcium-dependent protein kinase 4 (Plasmodium falciparum (isolate 3D7)), sequence (Q8IBS5 whole entry, looked up): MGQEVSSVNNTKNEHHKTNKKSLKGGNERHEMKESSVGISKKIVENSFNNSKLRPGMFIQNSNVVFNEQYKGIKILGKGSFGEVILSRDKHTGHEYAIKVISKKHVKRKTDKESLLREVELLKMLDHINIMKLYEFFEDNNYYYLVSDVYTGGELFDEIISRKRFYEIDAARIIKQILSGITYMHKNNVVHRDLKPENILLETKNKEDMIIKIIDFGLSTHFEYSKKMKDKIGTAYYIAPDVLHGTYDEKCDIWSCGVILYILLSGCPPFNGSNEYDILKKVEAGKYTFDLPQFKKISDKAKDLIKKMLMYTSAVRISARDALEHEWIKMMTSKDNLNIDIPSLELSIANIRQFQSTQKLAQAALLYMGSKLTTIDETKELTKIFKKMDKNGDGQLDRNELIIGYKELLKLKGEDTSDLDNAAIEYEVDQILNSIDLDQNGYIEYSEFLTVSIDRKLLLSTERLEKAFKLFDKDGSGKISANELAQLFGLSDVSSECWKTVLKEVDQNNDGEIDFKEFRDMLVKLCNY

Protein kinase 7 (PK7), Plasmodium falciparum 3D7 (PF3D7_0213400), sequence (Q7YTF7 1-343): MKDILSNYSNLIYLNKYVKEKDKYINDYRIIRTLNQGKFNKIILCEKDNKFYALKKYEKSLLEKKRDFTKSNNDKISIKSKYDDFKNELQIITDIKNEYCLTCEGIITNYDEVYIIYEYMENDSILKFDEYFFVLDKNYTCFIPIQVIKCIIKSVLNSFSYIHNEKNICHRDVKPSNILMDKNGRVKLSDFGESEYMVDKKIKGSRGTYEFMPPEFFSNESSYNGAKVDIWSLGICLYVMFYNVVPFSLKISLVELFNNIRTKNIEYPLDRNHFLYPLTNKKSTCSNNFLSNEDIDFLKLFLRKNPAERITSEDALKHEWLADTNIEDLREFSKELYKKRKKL
Calcium-dependent protein kinase 1 (Plasmodium falciparum (isolate 3D7)), sequence (P62344 whole entry, looked up): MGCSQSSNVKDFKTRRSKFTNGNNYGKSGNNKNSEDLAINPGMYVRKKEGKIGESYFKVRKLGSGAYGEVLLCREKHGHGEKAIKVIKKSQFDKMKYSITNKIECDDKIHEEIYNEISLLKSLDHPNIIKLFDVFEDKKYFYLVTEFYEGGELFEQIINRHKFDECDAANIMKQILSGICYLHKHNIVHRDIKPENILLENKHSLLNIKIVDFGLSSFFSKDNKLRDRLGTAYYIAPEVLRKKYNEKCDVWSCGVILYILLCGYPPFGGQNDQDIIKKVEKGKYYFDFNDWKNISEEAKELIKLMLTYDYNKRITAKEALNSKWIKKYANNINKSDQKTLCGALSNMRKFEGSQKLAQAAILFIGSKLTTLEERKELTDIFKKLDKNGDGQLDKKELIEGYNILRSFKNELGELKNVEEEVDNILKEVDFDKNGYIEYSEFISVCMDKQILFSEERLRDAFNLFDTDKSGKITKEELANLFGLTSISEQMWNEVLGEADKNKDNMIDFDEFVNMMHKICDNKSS
Plasmodium falciparum protein kinase 6 (PK6, PF3D7_1337100), sequence (Q8IDW1 1-305): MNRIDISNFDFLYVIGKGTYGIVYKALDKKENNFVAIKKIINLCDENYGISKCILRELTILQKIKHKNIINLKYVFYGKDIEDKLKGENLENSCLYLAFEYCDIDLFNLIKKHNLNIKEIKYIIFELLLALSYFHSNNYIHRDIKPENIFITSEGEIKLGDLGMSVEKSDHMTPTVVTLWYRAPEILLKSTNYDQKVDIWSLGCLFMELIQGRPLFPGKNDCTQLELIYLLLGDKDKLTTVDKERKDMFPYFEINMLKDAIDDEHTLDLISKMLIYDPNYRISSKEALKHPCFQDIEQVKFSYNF
L-lactate dehydrogenase (Plasmodium falciparum (isolate CDC / Honduras)), sequence (Q27743 whole entry, looked up): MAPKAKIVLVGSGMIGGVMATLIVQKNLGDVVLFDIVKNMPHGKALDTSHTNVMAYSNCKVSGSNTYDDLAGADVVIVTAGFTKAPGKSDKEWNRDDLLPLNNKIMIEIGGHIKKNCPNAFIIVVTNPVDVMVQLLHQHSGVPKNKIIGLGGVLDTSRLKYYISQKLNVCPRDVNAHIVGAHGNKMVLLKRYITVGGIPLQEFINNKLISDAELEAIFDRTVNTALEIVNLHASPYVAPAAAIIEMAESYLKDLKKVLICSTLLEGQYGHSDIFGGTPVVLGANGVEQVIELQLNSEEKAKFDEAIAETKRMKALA

| SMILES | growth inhibition [1] | inhibition [2] | inhibition [3] | growth inhibition [4] | outcome [5] | outcome [6] | outcome [7] | outcome [8] |
| --- | --- | --- | --- | --- | --- | --- | --- | --- |
| CN(C)CC1CCCN1Cc1ccccc1-c1cnn(C)c(=O)c1Oc1cccc(C#N)c1 (stereo not given) | 15% | 26% | 4% | 92% (active) | inactive | inactive | inactive | inactive |
| O=C(NC1CCN(CC2(c3ccc(Cl)cc3)CCCCC2)CC1)c1ccn[nH]1 | 96% (active) | -3% | 4% | 98% (active) | inactive | inactive | inactive | inactive |
| COCC(C)n1c(SC(C)C(=O)Nc2cc([N+](=O)[O-])ccc2Cl)nc2ccccc2c1=O (stereo not given) | 94% (active) | -8% | 2% | 95% (active) | inactive | inactive | inactive | inactive |
| O=C(NC1CC1)C1CCN(Cc2cc3ccccc3n2Cc2ccc(Cl)cc2)CC1 | 96% (active) | 16% | -1% | 95% (active) | inactive | inactive | inactive | inactive |
| O=C(N[C@@H](CC1CCCCC1)C(=O)NCCN1CCCCC1)c1ccc(O)c(-c2ccc(Cl)c(Cl)c2)c1 | 99% (active) | 14% | -6% | 97% (active) | inactive | inactive | inactive | inactive |
| CCCNCc1ccc(-c2ccc(CN(CCOC)C(=O)Cc3cccnc3)cc2)nc1 | 13% | 10% | -1% | 92% (active) | inactive | inactive | inactive | inactive |
| CC(C)N1CCC(N(Cc2ccc(-c3ccc(C(F)(F)F)cc3)cc2)C(=O)CCCn2c(CCc3cccc(F)c3F)nc(=O)c3ccccc32)CC1 | 60% (active) | 45% | -5% | 89% (active) | inactive | inactive | inactive | inactive |
| CS(=O)(=O)Nc1ccc2c(C3CCN(CCC4CCN(C(=O)/C=C/c5ccc(Cl)c(Cl)c5)CC4)CC3)c[nH]c2c1 | 63% (active) | 35% | -3% | 99% (active) | inactive | inactive | inactive | inactive |
| CCc1ccc(NC(=O)c2ccc(CN3CCCN(Cc4ccc(C)s4)CC3)cc2)cc1 | -2% | 48% | -2% | 87% (active) | inactive | inactive | inactive | inactive |
| C[C@@H](CC1CCCCC1)OC(=O)N[C@H]1CCN(C#N)C1 | 83% (active) | 7% | 1% | 95% (active) | inactive | inactive | inactive | inactive |
| CCCN(CC1CC1)c1nc(C)nc2c(-c3ccccc3)cc(C)cc12 | 78% (active) | 72% (active) | 1% | 96% (active) | inactive | inactive | inactive | inactive |
| CC(C)CNCc1ccc(-c2cccc(CN(CCN(C)C)C(=O)NCCc3ccccc3)c2)cc1 | 37% | 33% | -6% | 91% (active) | inactive | inactive | inactive | inactive |
| Cc1ccc(CNC(=O)c2cc3c(=O)n4ccccc4nc3n(CCCN3CCOCC3)c2=N)cc1 | 5% | 21% | -3% | 92% (active) | inactive | inactive | inactive | inactive |
| O=S(=O)(c1ccc(OCc2ccc(Cl)cc2)cc1)c1cc2c(cc1O)CCN(C1CCC1)CC2 | 63% (active) | 11% | 3% | 99% (active) | inactive | inactive | inactive | inactive |
| CCN1CCN(Cc2ccc(NC(=O)c3cc4ccc5cccnc5c4[nH]3)cc2)CC1 | 97% (active) | -3% | -3% | 100% (active) | inactive | inactive | inactive | inactive |
| O=[N+]([O-])c1ccc2nc(Nc3ccc(Cl)c(Cl)c3)c(Nc3ccc(Cl)c(Cl)c3)nc2c1 | 99% (active) | 1% | 3% | 101% (active) | inactive | inactive | inactive | inactive |
| CCc1c(C(=O)NC2CCC(N3CCC(c4ccccc4OC)CC3)CC2)[nH]c2ccc(OC)cc12 (stereo not given) | 99% (active) | 43% | -5% | 101% (active) | inactive | inactive | inactive | inactive |
| O=C(Nc1ccc(C(=O)Oc2cccc3ccccc23)cc1)N[C@@H](Cc1ccc(O)cc1)C(=O)NC1CCN(Cc2ccc(O)cc2)C1 (stereo not given in full) | -5% | -1% | 1% | 87% (active) | inactive | inactive | inactive | inactive |
| NC(Cc1ccc(Cl)cc1)=NCCN1CCCCCC1 | 94% (active) | -8% | -2% | 93% (active) | inactive | inactive | inactive | inactive |
| Cc1cc(NN=Cc2ccccc2Cl)c2cc(C(F)(F)F)ccc2n1 | 75% (active) | -4% | -4% | 100% (active) | inactive | inactive | inactive | inactive |

| SMILES | growth inhibition [1] | inhibition [2] | inhibition [3] | growth inhibition [4] | outcome [5] | outcome [6] | outcome [7] | outcome [8] |
| --- | --- | --- | --- | --- | --- | --- | --- | --- |
| Nc1n[nH]c(-c2ccccc2Nc2ccnc3cc(-c4nccs4)ccc23)n1 | 94% (active) | 98% (active) | -2% | 100% (active) | inactive | inactive | inactive | inactive |
| CS(=O)(=O)N1CC2(CCN(CCC(NC(=O)NCc3ccc(Cl)c(Cl)c3)c3ccc(Cl)c(Cl)c3)CC2)c2ccccc21 (stereo not given) | 59% (active) | 19% | -8% | 89% (active) | inactive | inactive | inactive | inactive |
| Cc1cccc2[nH]c(-c3ccc(-c4cccc(NC(=O)Nc5ccc(Cl)c(Cl)c5)c4)s3)nc12 | 36% | 46% | -1% | 101% (active) | inactive | inactive | inactive | inactive |
| CCCc1cc(Cc2cnc(N)nc2N)cc(OCCCCCC(=O)O)c1OC | 2% | 8% | 4% | 95% (active) | inactive | inactive | inactive | inactive |
| COc1ccc2nccc(N3CCC(O)(CCNCc4ccc5c(n4)NC(=O)CS5)CC3)c2n1 | 21% | 10% | 0% | 99% (active) | inactive | inactive | inactive | inactive |
| Cc1ccc2nc(Cl)c3cc(C(=O)NCCCN4CCCC4)sc3c2c1 | 40% | 26% | 0% | 89% (active) | inactive | inactive | inactive | inactive |
| CCCCC(=O)N(CCOC)Cc1ccc(-c2ccc(CNCCC)cn2)cc1 | 68% (active) | 30% | -3% | 99% (active) | inactive | inactive | inactive | inactive |
| O=C(/C=C/c1ccc(Cl)c(Cl)c1)NCCCCN1CCCN(C(=O)Nc2ccc(C(F)(F)F)cc2)CC1 | -1% | 35% | 5% | 94% (active) | inactive | inactive | inactive | inactive |
| CCCN(CCC)CCCOc1ccc(C(=O)c2c(-c3ccc(OCCCN(CCC)CCC)cc3)oc3ccc(Cl)cc23)cc1 | 95% (active) | 100% (active) | -8% | 96% (active) | inactive | inactive | inactive | inactive |
| O=C(NC1CCN(Cc2ccccc2O)C1)c1ccc(-c2ccccc2)cc1 (stereo not given) | 25% | -5% | 4% | 99% (active) | inactive | inactive | inactive | inactive |
| NC(N)=Nc1nc(-c2cccc(NC(=O)NCC(c3ccccc3)c3ccccc3)c2)cs1 | 87% (active) | -3% | 1% | 100% (active) | inactive | inactive | inactive | inactive |
| COc1cc2ccccc2cc1CCNCCCCNCCc1cc2ccccc2cc1OC | 38% | 100% (active) | 2% | 99% (active) | inactive | inactive | inactive | inactive |
| COc1ccc2ncc(F)c(CCN3CCC(NCc4cc(C)c5c(c4)OCCO5)CC3)c2n1 | 67% (active) | 20% | 0% | 100% (active) | inactive | inactive | inactive | inactive |
| Cc1cccc(Nc2nc(C)cc(N3CCCN(CC4CCCCC4)CC3)n2)c1 | 21% | 20% | -2% | 83% (active) | inactive | inactive | inactive | inactive |
| Oc1ccc(Nc2nc(NCC3CCCO3)c3ccccc3n2)cc1 (stereo not given) | 57% (active) | 7% | 4% | 103% (active) | inactive | inactive | inactive | inactive |
| CC(C)N1CCN(C(CN2CCN(CCCOc3cccc(F)c3)CC2)c2ccc(F)cc2)CC1 (stereo not given) | 38% | 38% | 0% | 92% (active) | inactive | inactive | inactive | inactive |
| CC(=O)Nc1nc(C(=O)Nc2cccc(-c3ccc4c(cnn4CC4CC4)c3)c2)cs1 | 67% (active) | 16% | 2% | 95% (active) | inactive | inactive | inactive | inactive |
| CCc1sc(-c2ccc(C(C)(C)C)cc2)nc1C(=O)NCCCN1CCCC1=O | 69% (active) | 0% | -5% | 84% (active) | inactive | inactive | inactive | inactive |
| CCN(CC)CCN(Cc1ccc(-c2ccc(C(F)(F)F)cc2)cc1)C(=O)Cn1c(/C=C/c2ccco2)nc(=O)c2ccccc21 | 86% (active) | 28% | -2% | 94% (active) | inactive | inactive | inactive | inactive |
| CCN(CCCN1CCCCC1)c1cc(C)nc(Nc2ccc(C(F)(F)F)cc2)n1 | 99% (active) | 26% | -3% | 102% (active) | inactive | inactive | inactive | inactive |
